The record followed here is PubChem BioAssay AID1963316 (National Center for Advancing Translational Sciences (NCATS), 2024).

The structures appear in SMILES notation. Records with an inconclusive call do not appear. A number with no mark means an inactive call. The source made the active and inactive calls. Calls follow the shape of the full dose curve.

Chain of Tyrosine-protein kinase ABL1 (Homo sapiens) (P00519 whole entry, looked up): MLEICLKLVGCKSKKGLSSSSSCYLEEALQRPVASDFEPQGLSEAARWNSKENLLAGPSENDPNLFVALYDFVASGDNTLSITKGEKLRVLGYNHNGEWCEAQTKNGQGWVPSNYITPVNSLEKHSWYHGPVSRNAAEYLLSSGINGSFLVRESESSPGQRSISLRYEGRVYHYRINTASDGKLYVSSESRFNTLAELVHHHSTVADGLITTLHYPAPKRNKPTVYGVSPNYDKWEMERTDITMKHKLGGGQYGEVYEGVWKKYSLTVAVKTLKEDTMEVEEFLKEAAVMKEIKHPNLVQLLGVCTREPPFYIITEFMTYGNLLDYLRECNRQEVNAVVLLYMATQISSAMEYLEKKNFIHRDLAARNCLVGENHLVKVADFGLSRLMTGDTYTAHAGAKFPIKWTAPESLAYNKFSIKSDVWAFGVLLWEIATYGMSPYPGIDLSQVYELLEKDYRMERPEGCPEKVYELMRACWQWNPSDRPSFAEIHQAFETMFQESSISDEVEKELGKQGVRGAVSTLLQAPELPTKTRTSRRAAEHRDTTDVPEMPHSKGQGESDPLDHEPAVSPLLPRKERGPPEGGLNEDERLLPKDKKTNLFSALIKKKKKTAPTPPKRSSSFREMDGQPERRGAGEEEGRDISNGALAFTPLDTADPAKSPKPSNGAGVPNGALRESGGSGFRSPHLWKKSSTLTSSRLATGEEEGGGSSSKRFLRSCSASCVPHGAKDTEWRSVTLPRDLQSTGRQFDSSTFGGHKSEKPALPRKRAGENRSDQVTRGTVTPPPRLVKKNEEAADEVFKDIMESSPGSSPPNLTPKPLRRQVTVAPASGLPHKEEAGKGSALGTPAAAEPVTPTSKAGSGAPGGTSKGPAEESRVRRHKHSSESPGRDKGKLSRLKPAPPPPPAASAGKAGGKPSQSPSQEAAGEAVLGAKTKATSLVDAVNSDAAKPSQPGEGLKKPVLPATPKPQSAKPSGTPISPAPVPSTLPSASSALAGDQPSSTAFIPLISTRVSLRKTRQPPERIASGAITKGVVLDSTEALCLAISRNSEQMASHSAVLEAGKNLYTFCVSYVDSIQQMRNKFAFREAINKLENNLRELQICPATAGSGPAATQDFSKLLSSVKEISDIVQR

This assay has as its target Tyrosine-protein kinase ABL1 (Homo sapiens) (UniProt P00519). Briefly: ABL1 kinase (ABL1-N-HiBiT) SDR gain of signal screen - plus ATP. As to conditions: purified ABL1-N-HiBiT enzyme, HiBiT luminescence with 50 uM ATP, 30 min; series mostly up to 57.5 µM; signal gain, positive = increase: at the top concentration. The method, boiled down:
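ABL1-N-HiBiT protein (10 nM final) with 50 uM ATP incubated with compounds for 30 min at RT, protected from light. Nano-Glo HiBiT reagent then added for 10 min; luminescence read on CCD imager, with DMSO neutral and imatinib positive controls.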
Regarding `COc1ccccc1-c1c[nH]c2ncc(-c3cncc(C(=O)N(C)C)c3)cc12`, the Potency is 0.0199 µM (active). For `Cc1cc(F)ccc1-c1nc(NCCN=C(N)NC#N)nc2c1ccc(=O)n2-c1c(F)cccc1F`, the “signal gain, positive = increase” value was -4.79%. Still for that read-out and setting: to `COc1ccc(-n2c(SCC#N)nc3sc4c(c3c2=O)CCCC4)cc1` belongs -1.47%; to `COc1cc(N2CCN(C)CC2)ccc1Nc1nc(N)c(C(=O)c2c(Cl)cccc2Cl)s1`, -8.77%. With `CN1CCN(CCOc2cc(OC3CCOCC3)c3c(Nc4c(Cl)ccc5c4OCO5)ncnc3c2)CC1`, the Potency was 0.0839 µM (active). In the case of `Cc1[nH]c2ccccc2c1C1=C(NCCc2ccc(F)cc2)C(=O)N(C)C1=O`, the “signal gain, positive = increase” value was -13.3%. For `CCCCCCCCCCCCc1ccc(S(=O)(=O)Nc2nncs2)cc1`, the “signal gain, positive = increase” value is -3.86%. With `S=C(NCc1ccc2c(c1)OCO2)N1CCN(c2ncnc3c2oc2ccccc23)CC1`, the “signal gain, positive = increase” value was 2.4%. As to `CCn1c(=O)c(-c2ccc(Cl)cc2Cl)cc2cnc(Nc3ccc(N4CCNCC4)c(F)c3)nc21`, the “signal gain, positive = increase” value is 10.2%. In the case of `CNC(=O)c1ccccc1Nc1nc(Nc2ccc(N3CCOCC3)cc2OC)ncc1Cl`, the “signal gain, positive = increase” value is 8.36%. As to `COC(=O)Nc1ccc(-c2nc(N3CCOCC3)c3cnn(C4CCN(C(=O)OC)CC4)c3n2)cc1`, the “signal gain, positive = increase” value was -36.6%. With `CN1CCN(c2ccc(Nc3ncc4cc(C#N)c(=O)n(C5CCCC5)c4n3)cc2)CC1`, the “signal gain, positive = increase” value is -21.5%. Still for that read-out and setting: to `Nc1ncccc1-c1nc2ccc(-c3ccccc3)nc2n1-c1ccc(C2(N)CCC2)cc1` belongs -4.38%. As to `COc1cc(N2CCC(N3CCN(C)CC3)CC2)ccc1Nc1ncc(Cl)c(Nc2ccccc2P(C)(C)=O)n1`, the Potency was 3.15 µM (active). In the case of `Cc1cc(Nc2ncc3cc(-c4c(Cl)cccc4Cl)c(=O)n(C)c3n2)ccc1F`, the “signal gain, positive = increase” value was 2.99%. The same measure, in the same setting: the result for `c1ccc(-c2oc3ncnc(NC[C@@H]4CCCO4)c3c2-c2ccccc2)cc1` reads 4.37%; that for `CO[C@H]1/C=C/O[C@@]2(C)Oc3c(C)c(O)c4c(O)c(c(/C=N\N5CCN(C6CCCC6)CC5)c(O)c4c3C2=O)NC(=O)/C(C)=C\C=C\[C@H](C)[C@H](O)[C@@H](C)[C@@H](O)[C@@H](C)[C@H](OC(C)=O)[C@@H]1C`, -27.9%; that for `Cc1ccc(C(=O)Nc2ccc(Oc3cc4cnn(C)c4cc3-c3cn[nH]c3)c(F)c2)c(=O)n1-c1ccc(F)cc1`, 3.16%. With `C=CC(=O)N1CCC(Oc2cc3c(Nc4ccc(Cl)c(Cl)c4F)ncnc3cc2OC)CC1`, the “signal gain, positive = increase” value is 5.97%. In the case of `O=C(Nc1ccc(OC(F)(F)F)cc1)c1sccc1NCc1ccnc2ccccc12`, the “signal gain, positive = increase” value was 1.19%.

Regarding `CN1CCN(CCCNc2ncc(Cl)c(-c3cc4c(C(=O)NC5CC5)cccc4s3)n2)CC1`, the “signal gain, positive = increase” value is 1.32%.

Regarding `C[C@@H]1CCNC(=O)c2cc3ccc(C(=O)Nc4nc5ccccc5n4CCCN(C)C)cc3n21`, the “signal gain, positive = increase” value is 4.51%.

For the compound `N#Cc1cccc(-c2c[nH]c3ncnc(N4CCOCC4)c23)c1`, the “signal gain, positive = increase” value was 3.34%.
